A selection: hits, their analogues and other compounds. The true share with any hit is near 0.72%.
PKA-R1A act: PKA-R1A complex activation; P00514+P68181; PKA-R1A dissociation, Cy5-IP20 fluorescence polarization; scaled: DMSO 0%, 113 µM cGMP 100%; activation, % at 11.4 µM; 0.083% of 340,000 active; AID 504707;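 active = percent activation above the mean of all tested compounds plus 3 SD, cut at about 19% in these data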;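 also: higher means more PKAc released from R1A so a rise in polarization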
PolyA inhibitor: blocks polyadenylation in yeast reporter cells | activity score, % at 12 µM | 0.02% of 300,000 active | AID 1875 | S. cerevisiae SKY197-pL101 polyadenylation reporter, beta-gal luminescence; efflux-impaired pdr1/pdr3 knockout yeast; score 100 = 6 SD above DMSO;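 active = lowest replicate activity score at least 50, where 100 means six control SD above control mean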;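 also: yeast exposed to compound for 9 h at 30 °C; higher score means more reporter readthrough which indicates perturbed polyadenylation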
PKA-R2B activ: PKA-R2B complex activation; PKA-R2B holoenzyme dissociation, Cy5-IP20 fluorescence polarization; R2B truncated from residue 108, S112A mutant; 0% DMSO only, 100% 113 µM cGMP; activation, % at 11.4 µM; 0.079% of 340,000 active;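 active = activation above a cutoff set at the mean over all compounds plus 3 SD, cut at about 18% in these data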;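 also: higher means more holoenzyme dissociation and a rise in polarization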
Neddylation inh: blocks human cullin neddylation. calls only at 25 µM. AID 651699. P61081+Q13564. TR-FRET cullin neddylation, biochemical. 0.58% of 360,000 active; in the data active = inhibition above about 36%
Target sequence (P61081 whole entry, looked up): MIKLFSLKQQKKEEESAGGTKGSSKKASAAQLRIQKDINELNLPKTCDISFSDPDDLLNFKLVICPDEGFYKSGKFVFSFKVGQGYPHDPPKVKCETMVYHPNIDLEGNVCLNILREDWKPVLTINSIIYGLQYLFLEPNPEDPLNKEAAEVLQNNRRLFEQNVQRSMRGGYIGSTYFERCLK
Target sequence (Q13564 whole entry, looked up): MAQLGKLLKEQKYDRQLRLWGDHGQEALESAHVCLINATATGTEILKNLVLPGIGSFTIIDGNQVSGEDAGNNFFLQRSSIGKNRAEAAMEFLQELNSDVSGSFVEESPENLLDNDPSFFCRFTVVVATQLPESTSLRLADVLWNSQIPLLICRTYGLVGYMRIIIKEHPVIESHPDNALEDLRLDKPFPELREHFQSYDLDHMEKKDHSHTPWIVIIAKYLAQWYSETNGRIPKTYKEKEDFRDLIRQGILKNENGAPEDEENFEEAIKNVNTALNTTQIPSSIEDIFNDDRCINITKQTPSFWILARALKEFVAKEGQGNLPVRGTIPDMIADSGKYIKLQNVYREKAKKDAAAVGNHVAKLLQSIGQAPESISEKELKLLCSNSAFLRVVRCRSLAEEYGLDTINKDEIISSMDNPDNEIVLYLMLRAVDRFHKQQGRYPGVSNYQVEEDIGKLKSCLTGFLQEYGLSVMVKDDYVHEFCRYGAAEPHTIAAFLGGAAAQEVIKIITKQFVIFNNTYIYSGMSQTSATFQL
Neddyl conf: cullin neddylation inhibition, confirmation; 13% of 1,800 active; shares compounds with Neddylation inh; calls only at 25 µM; TR-FRET cullin neddylation biochemical assay; in the data active = inhibition above about 40%;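 also: neddylation substrate is the cullin 1 ring ligase complex with SKP2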
An asterisk follows results filed as active; i = inactive; x = no result given; + = active, no number.

SMILES | PKA-R1A act | PolyA inhibitor | PKA-R2B activ | Neddylation inh | Neddyl conf
CN(CC(=O)Nc1ccccc1Cl)C(=O)COC(=O)c1ccc(S(=O)(=O)C(F)F)cc1 | 12 | -3 | 2 | i | x
COc1ccc(-c2cc(C(F)(F)F)n3ncc(C(=O)NCc4ccco4)c3n2)cc1 | 3 | 1 | -2 | x | x
COc1ccc(Cl)cc1Nc1nc(N)c2ccccc2n1 | -9 | 17 | 1 | + | +
CCN(CC)CCN(C(=O)c1cc2c(ccc3ccccc32)oc1=O)c1nc2cc3c(cc2s1)OCCO3 | -8 | -4 | 1 | + | i
COC(=O)c1ccc2[nH]c3c(c2c1)CC(C)CC3 (stereo not given) | -8 | -14 | -4 | + | +
COc1ccc(C[C@H]2c3cc(O)c(OC)cc3CC[N+]2(C)[O-])cc1O (stereo not given in full) | 1 | 9 | -8 | + | +
Cc1ccc(Oc2nc3c(C)cccn3c(=O)c2/C=C(\C#N)C(N)=O)cc1 | -3 | 2 | 5 | + | i
Cc1ccc(C)c(S(=O)(=O)C(C#N)c2nc3ccccc3nc2N2CCCC2)c1 (stereo not given) | 6 | -2 | 7 | i | x
O=C(COc1ccc(Cl)cc1Br)Nc1nnc(C2CC2)s1 | -4 | x | 0 | i | x
COCCNC(=O)/C(C#N)=C/c1c(N2CCN(c3ccccc3)CC2)nc2ccccn2c1=O | -9 | -4 | 9 | x | x
CC(C)(C)NC(=O)C(c1ccnc2ccccc12)n1c(=O)c(-c2ccccc2)nc2ccccc21 (stereo not given) | x | x | x | + | i
CCCc1c(C(=O)N/N=C/c2ccc3c(c2)OCO3)nnn1-c1nonc1N | 9 | x | 5 | + | i
COc1cc(NC(=O)COc2ccccc2C)ccc1NC(=O)c1ccco1 | 0 | -4 | -9 | + | x
CN(Cc1ccc(Cl)cc1Cl)C(=O)c1cc(=O)c2ccccc2o1 | -5 | -10 | -10 | i | x
Cc1ccccc1/C=N/Nc1ccnc2cc(Cl)ccc12 | 12 | -18 | 5 | i | x
Cc1cc(C)c(C)c(S(=O)(=O)Nc2ccccc2C(=O)O)c1C | -4 | 7 | 5 | + | x
COc1ccc(-c2cccc(NC(=O)COc3ccc(Cl)cc3)c2)nn1 | -7 | 81* | -2 | i | x
O=C(Cc1ccc([N+](=O)[O-])cc1)Nc1ccc2c(c1)C(=O)NC2=O | -7 | -12 | -11 | i | x
COc1cc(-c2nnc(CSc3nnc(Nc4ccc(C(C)C)cc4)s3)o2)cc(OC)c1OC | 0 | 10 | 5 | + | i
C[C@H](NC(=O)c1cc2c(cn1)[nH]c1ccccc12)C(=O)O | 7 | -5 | -4 | + | +
COc1cccc2c(=O)cc(C)n(CC(=O)Nc3cccc(C)c3)c12 | -18 | 12 | -5 | + | i
COc1ccc(CC(=O)N2CCN(C(=O)Cc3ccc(OC)cc3)CC2)cc1 | -5 | 1 | 4 | i | x
NNc1nc2ccccc2c(=O)n1Cc1ccccc1 | -16 | 8 | -1 | + | i
Cn1cnc(S(=O)(=O)Nc2ccc(OC(F)F)cc2)c1 | -9 | -10 | -7 | + | i
Cn1c(N/N=C/c2cccs2)nc2c1c(=O)n(Cc1ccccc1)c(=O)n2C | 0 | -19 | 2 | + | i
SMILES | PKA-R1A act | PolyA inhibitor | PKA-R2B activ | Neddylation inh | Neddyl conf
COc1ccc(/C(C)=N/NC(=O)c2ccc(CSc3cccc4cccnc34)cc2)cc1OC | -8 | 3 | 6 | + | i
COc1ccccc1NC(=O)NNC(=O)c1ccc2ccccc2c1O | -7 | 8 | -7 | + | i
CCCCn1cnc2c(oc3ccccc32)c1=O | -3 | -13 | -5 | i | x
CCOc1ccc(C2c3[nH]c4ccccc4c3CCN2C(=O)Cn2cncn2)cc1 (stereo not given) | -4 | -6 | -9 | i | x
COC(=O)C1CCN(c2nc3ccccc3nc2C(C#N)C(=O)OCC(C)C)CC1 (stereo not given) | -14 | 0 | 2 | + | i
N#Cc1cccnc1N1CCN(C(=O)c2ccco2)CC1 | -10 | 5 | 3 | + | i
Oc1ccccc1/C=N/NC(=S)NC1CC2CC1C1C=CCC21 (stereo not given) | -10 | 1 | -5 | + | x
C#CCOc1ccc(C2C(C#N)=C(N)Oc3cc(O)ccc32)cc1 (stereo not given) | -14 | -17 | -15 | + | i
COc1ccc(-c2[nH]c(-c3cccc(OC)c3)nc2SCC(=O)NCc2ccco2)cc1 | -3 | x | -16 | + | i
O=c1c(Cc2ccccc2)c(O)c2cccc3c4c(n1c23)CCCC4 | -3 | 11 | -1 | + | i
CCCC(=O)N1CCN(c2nc(CC(C)C)c3c(c2C#N)CCC3)CC1 | -9 | 1 | -2 | + | i
CCN(CC)c1ccc2cc(C(N)=O)c(=N)oc2c1 | x | -16 | x | i | x
CSC1SCC2C(=O)N(C)C(C(C)C)C(=O)OCC(NC(=O)c3cnc4ccccc4n3)C(=O)NC(C)C(=O)N(C)C1C(=O)N(C)C(C(C)C)C(=O)OCC(NC(=O)c1cnc3ccccc3n1)C(=O)NC(C)C(=O)N2C (stereo not given) | -4 | x | -12 | i | x
COc1ccc2oc(C(=O)Nc3nccs3)c(C)c2c1 | -2 | 0 | -11 | i | x
Cc1ccccc1-c1cc2c(c3c1ccn3C)C1CCC2O1 (stereo not given) | x | x | x | i | x
O=C(NCc1ccco1)c1cnn2c(C(F)(F)F)cc(-c3ccccc3)nc12 | 4 | -7 | -1 | + | i
COCCCNC(=O)/C(C#N)=C/c1c(N2CCN(c3ccccc3)CC2)nc2ccccn2c1=O | 12 | -23 | 0 | + | +
COCCn1nnnc1C(C(C)C)N(Cc1cccnc1)Cc1cc2cc(OC)ccc2[nH]c1=O (stereo not given) | -6 | -2 | -5 | + | i
COc1ccc(CC(=O)N2N=C(c3ccncc3)CC2(O)C(F)(F)F)cc1 (stereo not given) | 1 | 0 | -5 | i | x
COc1ccnc(CSC(N)=Nc2cccc(C(F)(F)F)c2)c1 | -4 | 5 | -5 | i | x
O=c1c2sc(-c3ccccc3)cc2nc2n1CCC2 | -10 | 113* | -9 | i | x
N#Cc1cccnc1N1CCN(C(=O)COCC(=O)O)CC1 | -11 | 10 | -11 | + | +
COc1ccc(/C=C/C(=O)OCC(=O)NC2CCCCCCC2)cc1 | -2 | x | 5 | i | x
O=C1CCC/C(=N\NC(=O)COc2ccc(Cl)cc2)C1 | -5 | 3 | -10 | i | x
O=C(NCCN1CCN(c2ccccc2)CC1)c1cccn2c(=O)c3ccccc3nc12 | -4 | -6 | 0 | i | x

Screening results from PubChem.
